Data reported in PubChem BioAssay AID1671190 (National Center for Advancing Translational Sciences (NCATS), 2021).
The whole screen tested about 580,000 compounds, of which about 6,100 (1.1%) were called active. Inconclusive results (about 15%) are left out. The call rests on the fitted dose curve; in most records, active means well fitted inhibition curve with a large enough effect; inconclusive means small, poorly fitted or top-dose-only effect, or another doubt; inactive means no such curve, though single readings can be large or run the other way. Many of the other results were omitted from the sample, so actives are more common in it than they were.

Target: Polyunsaturated fatty acid lipoxygenase ALOX12 (Homo sapiens) (UniProt P18054)
Sequence (P18054 whole entry, looked up): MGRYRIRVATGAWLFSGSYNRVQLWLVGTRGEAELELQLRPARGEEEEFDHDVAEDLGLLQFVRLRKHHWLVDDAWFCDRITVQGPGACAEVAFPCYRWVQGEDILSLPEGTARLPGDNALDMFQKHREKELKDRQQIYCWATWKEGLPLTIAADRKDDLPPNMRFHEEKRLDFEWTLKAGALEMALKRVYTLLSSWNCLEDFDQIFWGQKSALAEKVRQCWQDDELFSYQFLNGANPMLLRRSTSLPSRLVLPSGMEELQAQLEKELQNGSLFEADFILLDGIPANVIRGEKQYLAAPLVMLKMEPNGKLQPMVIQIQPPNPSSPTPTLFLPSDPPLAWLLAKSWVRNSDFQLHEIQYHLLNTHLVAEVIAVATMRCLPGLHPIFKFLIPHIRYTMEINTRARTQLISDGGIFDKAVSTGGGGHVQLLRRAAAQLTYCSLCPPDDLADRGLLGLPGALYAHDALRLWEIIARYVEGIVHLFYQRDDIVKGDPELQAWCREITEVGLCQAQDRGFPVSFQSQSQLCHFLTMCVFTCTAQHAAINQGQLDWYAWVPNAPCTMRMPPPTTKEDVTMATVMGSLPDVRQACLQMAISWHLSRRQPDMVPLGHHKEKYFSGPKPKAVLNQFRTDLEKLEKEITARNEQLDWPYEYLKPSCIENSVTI
Assay: Primary qHTS assay for inhibitors of human arachidonate 12S-lipoxygenase (ALOX12): Round 2
Details: purified 12hLO, xylenol orange hydroperoxide absorbance; series mostly up to 108 µM
Summary of the method: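 Hydroperoxide product was detected by ferrous iron/xylenol orange as the 573 to 405 nm absorbance ratio. Arachidonic acid at 40 uM (final) was turned over for 30 min at room temperature by 150 nM human 12hLO, pH 7.0 Hepes buffer, after 15 min compound preincubation.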
On the % scale 0 is the no-effect control and ±100 the full control effect; potency means the concentration at half of the fitted maximal effect.

Potency, active:
CCOC(=O)c1sc(=S)n2c1[nH]c(=O)c1ccc(C(=O)OC)cc12 15.8 µM, Cc1onc(-c2ccccc2)c1C(=O)NNC(=S)NC(=O)c1ccc(F)cc1 39.8 µM, O=S1(=O)CC(N2CCN(CCO)CC2)CN1Cc1cn(Cc2ccc(Cl)cc2)nn1 (centres undefined) 25.1 µM, Cc1ccc(NNC(=O)c2cccs2)cc1Cl 8.91 µM, Cc1cnc(-c2ccncc2)n1CCN 3.55 µM, Cc1cccc(-n2c(C)cc(/C=N/NC(N)=S)c2C)c1 44.7 µM, S=c1[nH]nc2c3c4c(sc3ncn12)CCCC4 0.562 µM, NNc1nc2c(Cl)cccc2s1 17.8 µM, Cc1ccc(NC(=S)NCCc2ccc(Cl)cc2)c(C)c1 35.5 µM, COc1ccc(C)cc1S(=O)(=O)N1CCN(S(=O)(=O)c2cc(C(=O)O)ccc2C)CC1 15.8 µM, CC1CCCCC1NC(=O)CSc1nnc(-c2ccncc2)n1CCCN(C)C (centres undefined) 0.355 µM, Cc1ccc(S(=O)(=O)/N=C(/NC(=S)Nc2c(C)n(C)n(-c3ccccc3)c2=O)c2ccccc2)cc1 28.2 µM, CC(=O)C1=C(O)C(=O)N(c2ccc(Br)cc2)C1c1ccc([N+](=O)[O-])cc1 (centres undefined) 31.6 µM, COC(=O)C(NC(C)=O)(Nc1nc2c(s1)CCCC2)C(F)(F)F (centres undefined) 17.8 µM, CC(=O)c1c(N2CCN(c3ccc(F)cc3)CC2)nc(=S)n(-c2ccccc2)c1C 44.7 µM, O=S1(=O)CC(N2CCN(CCO)CC2)CN1Cc1cn(Cc2cccc(Cl)c2)nn1 (centres undefined) 7.08 µM, CSCC[C@H](NC(=O)CSc1cc(Cl)ccc1Cl)c1nc2ccccc2[nH]1 44.7 µM, CC(C)OC(=O)c1ccc(NCc2cc(O)ccc2O)cc1Cl 10 µM, CCC(=C/c1sc2ccc3ccccc3c2[n+]1C)/C=C1\Sc2ccc3ccccc3c2N1C 39.8 µM, Cc1ccccc1N/C(SCc1ccc(Cl)cc1)=C(/C#N)C(N)=O 20 µM, COc1ccccc1NC(=O)c1cc2ccccc2cc1OCC(N)=O 35.5 µM

Potency, inactive:
C=CCSc1nc2c(c(=O)[nH]c(=O)n2C)n1CCCCC, COc1ccc(-c2cc(N3CCN(C(=O)Cc4cccc(OC)c4)CC3)n[nH]2)cc1, Cc1noc(-c2ccc(OC(F)(F)F)cc2)c1C(=O)NCc1ccc2c(c1)OCO2, CCOc1ccc(C(=O)N(CCN(C)C)CC(=O)OC(C)(C)C)cc1, CCc1ccc(N/C(N)=N/c2nc(C)cc(C)n2)cc1, CCOc1ccc(C(=O)N2c3ccccc3NC(=O)C2CC(=O)Nc2cccc(C(F)(F)F)c2)cc1 (centres undefined), COCCNC(=O)COc1cc(O)c2c(=O)cc(-c3ccccc3)oc2c1, CC(C)C(=O)Nc1ccc(-c2nc3ccccc3o2)cc1, CCC1c2nccn2CCCN1C(=O)c1ccc(Cn2cncn2)o1 (centres undefined), COc1cccc(CNC(=O)Cn2c(=O)oc3cc(S(=O)(=O)N4CCCCC4)ccc32)c1, O=C(NCC1CCN(c2cc(-c3ccc(Cl)cc3)[nH]n2)CC1)c1ccc2nc[nH]c2c1, CC(=O)CCc1ccc(OCC(O)CNC(C)(C)CO)cc1 (centres undefined), O=C(Cn1nc(C(=O)O)c2ccccc2c1=O)Nc1cc(F)ccc1F, O=C(/C=C/c1cccc(F)c1)c1cc2ccccc2oc1=O, COc1ccc2cc(/C=C(/CC(=O)O)c3nc4ccccc4s3)ccc2c1, CC1(c2ccccc2)N(Cc2ccc(O)cc2)C(=O)OC12CCN(Cc1ccc(C#N)cc1)CC2 (centres undefined), COC(=O)CNC(=O)c1cc2sccc2n1Cc1ccccc1, O=C(CCC1CCN(S(=O)(=O)c2ccccc2)CC1)NCCc1ccccc1, O=C1Nc2ccc(-c3ccc(Cl)cc3)cc2C(=O)N2CC[C@H](NC(=O)N3CCOCC3)[C@@H]12, O=C(CSc1nnc(Cc2ccccc2)n1-n1cccc1)Nc1ccccc1, CCCn1nc(C(=O)Nc2ccc(OC)c(S(=O)(=O)N(C)C)c2)c2ccccc2c1=O, Cc1cnc(CNc2nc(-c3cccnc3)nc3ccccc23)cn1, O=C(COc1ccc(F)cc1)Nc1ccc2oc(-c3ccc(F)cc3)nc2c1, Cc1ccc(-n2nnnc2SCc2ncc(-c3ccccc3)o2)cc1, O=C(Nc1ccc(S(=O)(=O)Nc2ncccn2)cc1)c1cncc(Br)c1, CCOC(=O)C1Cn2c(nc3c(c2=O)C(C)(CC)Cc2ccccc2-3)S1 (centres undefined), CCOc1ccc(C(=O)Nc2ncc(C)s2)cc1OC, COc1ccc2c(C)c(CC(=O)Nc3nnc(C)s3)c(=O)oc2c1OC, COc1ccc(C)cc1CN(C)C(=O)CCn1ccc2ccccc21, COc1ccc2cc(CNC(=O)c3nccnc3N)ccc2c1, Cc1ccc(C(NC(=O)Cc2cccs2)C(=O)Nc2ccc3c(c2)OCO3)cc1 (centres undefined), Cc1cc(C)c2oc(C(=O)Nc3ccc(S(=O)(=O)N4CCCCCC4)cc3)cc(=O)c2c1, COc1ccccc1NC(=O)c1cc2c(OC)c(OC)c(OC)cc2[nH]1, COc1ccc(Nc2nc3ccccc3nc2NS(=O)(=O)c2ccc(OC)cc2)cc1, CCOC(=O)C1=C(c2ccccc2)N=C2SCC(=O)N2C1c1ccc(O)c(OC)c1 (centres undefined), CSc1ccccc1NC(=O)C(C)Nc1ccc2c(c1)CCN2C(C)=O (centres undefined), COc1ccc(Nc2nc(-c3cccc(OC)c3OC)no2)cc1, Cc1nc2sccn2c(=O)c1S(=O)(=O)NCCc1ccccc1, CCCCOc1cc(O)c2c(=O)cc(-c3ccccc3)oc2c1, COc1ccc(C)cc1NC(=O)C(C)N1CCN(S(=O)(=O)Cc2ccccc2)CC1 (centres undefined), Cc1nn(CC(O)COc2ccccc2)c(=O)c2ccccc12 (centres undefined), O=C(O)/C=C/c1ccccc1Cl, Cc1cccc(C)c1Nc1nc(-c2ccccc2)cs1, Cc1noc(/C=C/c2ccco2)c1S(=O)(=O)N1CCC(C(=O)Nc2ccc(Cl)cn2)CC1, O=C(Nc1ccc2nc(SCC(=O)N3CCCc4ccccc43)sc2c1)c1ccc(F)cc1, CCN(CC)S(=O)(=O)c1ccc(Sc2nnc(C)s2)nc1, COc1ccc(CC(=O)N[C@@H](CCSC)c2nc3ccccc3[nH]2)cc1, CC(C)Oc1ccc(NC(=O)c2ccc(Cl)cc2)cc1, CN1CCN(c2ccc3nnc(C4CCC4)n3n2)CC1, Cc1cccc(CN2CCN(C3CN(Cc4cn(Cc5cc(C)cc(C)c5)nn4)S(=O)(=O)C3)CC2)c1 (centres undefined), Cc1cccc(N2CCN(C(=O)c3ccccc3NC(=O)C3CCCCC3C(=O)O)CC2)c1 (centres undefined), CCCCCCc1ccc(/C(C)=C\C(=O)O)cc1, O=C(CCc1c[nH]c2ccccc12)Nc1ccc(F)cc1, COC(=O)C1=C(C)NC(=O)C1(NC(=O)c1ccccc1F)C(F)(F)F (centres undefined), CC1=C[C@@H](CNCC(C)C)[C@H](C(C)C)C[C@H]1Cc1nc2c(C)cccc2[nH]1, CCCn1nc(C(=O)Nc2nc(-c3ccc(NC(C)=O)cc3)cs2)c2ccccc2c1=O, O=C(NCCc1nc2ccccc2[nH]1)c1ccc(N2CCCN(Cc3cccc(F)c3)C2=O)cc1, O=C(c1ccc2c(c1)OCO2)N1CCCN(C(=O)C2CC2)c2ccccc21, CC(=O)Nc1ccc(Cl)c(-c2nc3cc(C)ccc3o2)c1, COc1ccc(CCc2nnc(NS(=O)(=O)Cc3ccccc3)s2)cc1, CCc1nnc(SCC(=O)Nc2ccccc2OC)n1-n1cccc1, Cc1ccc(C(=O)NC(C)C)c(Cl)c1, CS(=O)(=O)Nc1ccc([C@H]2OCC(=O)N(C3CCOCC3)[C@@H]2CO)cc1, Cc1ccsc1C1C(C#N)=C(N)OC2=C1C(=O)CC(C)(C)C2 (centres undefined), CC1CCN(S(=O)(=O)c2ccc3c(ccc(=O)n3CC(=O)NCc3ccccn3)c2)CC1, O=C(Nc1ccc2nc(N3CCCC3)sc2c1)c1ccc(F)cc1, O=C(Nc1ccc(Cl)cc1)c1csc([C@@H]2O[C@H](CO)[C@H](O)[C@H](O)[C@H]2O)n1, COc1cccc(Oc2coc3cc(OC)ccc3c2=O)c1, CN1CCCN(S(=O)(=O)c2ccc3c(c2)CCC3)c2ccccc21, Cc1cccc(NCC(=O)Nc2cc(Cl)ccc2-n2cncn2)c1C, Cc1ccc(/C=C/C(=O)c2cc3ccccc3o2)s1, Cc1[nH]n(C)c(=O)c1C(=O)c1c(-c2c(Cl)cccc2Cl)noc1C, CN1CCN(C(=O)CCCC(=O)O)CC1, CC1CC(C)(C)NC(=S)N1CCC(=O)N1CCN(Cc2ccccc2)CC1 (centres undefined), O=C(NC1CCCc2c1[nH]c1ccc(F)cc21)c1n[nH]c2c1CCCC2 (centres undefined), COc1ccc(-c2noc(C(=O)O)c2[C@@H](C)NS(=O)(=O)c2ccccc2)cc1, COc1ccc(N2C(=O)C(C)(C)CS2(=O)=O)cc1S(=O)(=O)Nc1ccc(F)c(Cl)c1, CC(C)C(=O)N(Cc1ccc2cc[nH]c2c1)C1CC1, Clc1ccc2oc([C@H]3CCN(Cc4ccccc4)C3)nc2c1, COc1ccc(OCCSC(C)C(N)=O)cc1 (centres undefined), C/C(=N/NC(=O)c1ccc(Br)o1)c1ccc(C)o1, O=C(Oc1ccc2cc(-c3ccccc3)c(=O)oc2c1)N1CCOCC1

Activity change, negative = inhibition, inactive:
CC1=C[C@@H](CNC2CCN(C)CC2)[C@H](C(C)C)C[C@H]1Cc1nc2ccccc2[nH]1 34.7% [at 176 µM]
